From PubChem BioAssay
Sm TGR inh: inhibitors of Schistosoma mansoni thioredoxin glutathione reductase. purified TGR, DTNB reduction, TNB absorbance 405 nm. AID 485364. 3% of 360,000 active. Potency, µM (top dose mostly 114 µM), without a hit: at the top dose activity change, negative = inhibition, hits mostly inhibitors. Q962Y6; active = well fitted inhibition curve with a large enough effect; inconclusive = small, poorly fitted or top-dose-only effect; inactive = no such curve, though single readings can be large or run the other way; note: potency is the fitted concentration of half-maximal effect; % is set by controls: 0 for no effect and ±100 for the full control effect; nearly all actives have a fitted effect of over 60% in size
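Kinetic colorimetric format: TGR-catalysed, NADPH-driven DTNB reduction monitored via TNB absorbance. Enzyme dispensed at 20 nM; compound exposure 15 min at room temperature before reaction start.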
Shiga toxin inh: inhibitors of Shiga toxin in Vero cells. Vero cells, Shiga toxin protein synthesis inhibition reporter. inhibition, % at 38.7 µM. 9.2% of 290,000 active. AID 2315; in the data active = inhibition mostly above about 28%, no sharp cut-off; inactive = mostly below about 43%; note: 0% is about no effect
FMDV inh: antivirals against foot and mouth disease virus | FMDV antiviral cell-based qHTS | Potency, µM (series often up to 57.9 µM), inactives show top-dose activity change, negative = inhibition, actives largely listed as inhibitors | 1.2% of 410,000 active | AID 1159524; calls by dose curve; tested in HEK293T cells; note: read-out not given here; potency is the fitted concentration of half-maximal effect; % is set by controls: 0 for no effect and ±100 for the full control effect; nearly all actives have a fitted effect of over 45% in size
Cycloheximide cs: counter-screen hit for Shiga toxin inhibitors, cycloheximide; cell reporter, cycloheximide protein synthesis inhibition counterscreen; max response, %; 12% of 300,000 active; AID 2314; in the data active = max response mostly above about 13%, no sharp cut-off; inactive = mostly below about 14%; note: read at 38.3 µM for the half of the compounds with a filed dose; 0% is about no effect
An asterisk follows results filed as active; ? = inconclusive; · = no result shown; + = active, no number; [ ] = dose if it differs, or a comment. Hits are enriched below; roughly 12% of the tested compounds scored in any of these assays.

SMILES	Sm TGR inh	Shiga toxin inh	FMDV inh	Cycloheximide cs
O=[N+]([O-])c1cc(N=Nc2ccc3ccccc3c2)ccc1O	-17.8%	·	11.7%	13.5*
CC(=O)Nc1cccc(OCc2cccc([N+](=O)[O-])c2)c1	·	·	9.4%	·
COC(=O)c1ccc(-c2nc(-c3cccs3)no2)cc1	6.0%	65.4*	?	40.3*
COc1ccc(C2c3c(oc4ccccc4c3=O)C(=O)N2Cc2ccncc2)cc1 (stereo not given)	6.2%	12.1	·	-5.1
CCc1ccc(CN2C(=O)c3ccccc3C2C(=O)NCCc2ccc(OC)c(OC)c2)cc1 (stereo not given)	1.4%	·	6.8%	·
Cc1cccc(C(=O)NNC(=O)c2ccc(-c3ccccc3)cc2)c1	7.5%	-8.5	14.9%	-0.6
O=C(O)Cn1cnc2ccccc2c1=O	-6.5%	-16.6	·	-6.8
CCn1ncc(NC(=S)Nc2ccc(OC)c(OC)c2)c1C(N)=O	20.3%[57.1 µM]	33.2	26.1%	5.5
Cc1ccc(C)c(NC(=O)C(=O)NCCc2csc3nc(-c4ccccc4C)nn23)c1	3.1%	·	22.4µM*	·
CCOC(=O)Cc1ccc(NC(=O)N2CCC(CN3CCCCCC3)CC2)cc1	?	·	0.1%	·
O=C(Nc1ccc(Nc2ccccc2)cc1)c1ccccc1F	-20.4%	73.8*	19.9%	33.2*
Cc1cccc(C)c1-n1ncc(C(=O)NC2CCCC2)c1C1CCN(C(=O)OC(C)(C)C)CC1	-1.9%	·	-22.0%	·
Cc1ccc(S(=O)(=O)N(C)Cc2nc(-c3ccccc3)oc2C)cc1	11.9%	·	-14.3%	·
O=C(/C=C/c1ccccc1)NC1CCSC1=O (stereo not given)	11.7%	70.0*	36.7%	38.5*
CCn1c(SCC(=O)Nc2nc3ccccc3s2)nnc1-c1ccc(Br)cc1	-3.7%	22.6	10.3%	1.0
CCc1ccc(C(=O)NC(=S)Nc2ccc3c(c2)OCCO3)cc1	-24.7%	71.8*	-1.7%	41.3*
Cc1ccccc1CN1Cc2cnnn2-c2ccccc2C1C#N (stereo not given)	·	·	12.6µM*	·
COc1ccccc1CNC(=O)Cn1cccc1C(=O)c1ccccc1	0.8%	48.3*	23.8%	27.5
CC(C)CCNC(=O)c1csc2c1CCCCC2	5.2%	55.1*	40.2%	46.9*
COc1ccc(CCN2C(=O)CC(NCCc3ccc(S(N)(=O)=O)cc3)C2=O)cc1OC (stereo not given)	17.8µM*	-7.7	-5.0%	-3.2
Nc1ccc(-c2nc3ccccc3o2)cc1	10.7%	90.9*	38.1%	57.5*
O=C(/C=C/c1cccs1)c1cc(F)ccc1OC(=O)N1CCOCC1	·	·	22.4µM*	·
CCOC(=O)c1ccc(OCC2c3cc(OC)c(OC)cc3CCN2C(=O)Cc2ccc(OC)c(OC)c2)cc1 (stereo not given)	-11.0%	·	-15.4%	·
CCCCSc1nc(O)c(C2OC(=O)c3c2ccc(OC)c3OC)c(=O)n1-c1ccccc1 (stereo not given)	8.91µM*	-3.7	-24.6%	7.4
CC(C)OC(=O)c1nn2c(C(F)(F)F)cc(-c3ccco3)nc2c1Cl	-12.9%	-7.3	-18.2%	0.7
SMILES	Sm TGR inh	Shiga toxin inh	FMDV inh	Cycloheximide cs
CSc1nsc(SCC(=O)N2CCCCC2)n1	2.9%	93.1*	80.7%	52.8*
Cn1cccc1C(=O)OCC(=O)NC(=O)c1ccc(Cl)cc1	·	·	-1.2%	·
CCCSc1nc2ccccc2c(=O)n1-c1ccccc1OC	7.9%	·	-23.1%	·
CSc1ccc(CCNC(=O)Cn2c(C)c3cnn(-c4ccccc4)c(=O)c3c2C)cc1	-3.5%	·	-15.8%	·
Cc1ccc(N2C(=O)/C(=C/c3ccc(CN(CCC#N)S(C)(=O)=O)o3)C(=O)NC2=S)cc1	2.82µM*	-9.7	-8.2%	1.7
COc1ccc(OC)c(Cc2nnc(CCC(=O)NC3CCCCCCC3)o2)c1	·	77.4*	23.5%	33.5*
CCOC(=O)C1CCCN(CC(=O)Nc2c(F)c(F)c(F)c(F)c2F)C1 (stereo not given)	0.0%	-8.0	5.1%	-5.3
CCOC(=O)c1cccc(NC(=O)CSc2nc3cc4ccccc4cc3[nH]2)c1	5.2%	·	-18.8%	·
CCOC(=O)C1CCCN(CCC(=O)Nc2cccc(F)c2)C1 (stereo not given)	-5.6%	-5.7	-14.3%	-4.3
CC1CCN(c2nc3ccc(C(=O)NCc4ccccc4Cl)cc3s2)CC1	-2.0%	·	-3.3%	·
O=C(N/N=C/c1cccnc1)c1ccc(O)cc1	6.3%	40.3	2.7%	19.5*
Cc1ccc(/C=N/NC(=O)c2ccccn2)s1	-6.9%	43.6*	-46.4%	48.9*
Cc1ccc(-c2cn3nc(N4CCCC(C(=O)Nc5ccc(F)cc5)C4)sc3n2)cc1 (stereo not given)	8.6%	·	-1.8%	·
O=C(Nc1cc(Cl)cc(Cl)c1)c1cc(S(=O)(=O)N2CCc3ccccc3C2)ccc1F	0.1%	·	0.0%	·
CC(=O)c1ccc(NC(=O)COC(=O)c2ccc(F)cc2F)cc1	4.7%	32.3	11.1%	12.7*
CC1=C(C(=O)N2CCOCC2)C(c2ccc(O)cc2)NC(=S)N1 (stereo not given)	2.6%	9.6	-14.6%	0.9
Cc1ccc(C(=O)N/N=C\c2ccncc2)s1	8.8%	53.5*	16.8%	39.7*
CN(C(=O)CCl)C1CCCc2ccccc21 (stereo not given)	11.2µM*	-3.9	15.8µM*	-4.4
CS(=O)(=O)c1ccc2nc(NC(=O)Nc3ccccc3F)sc2c1	5.8%	72.9*	43.6%	61.0*
O=C1NC(c2ccc(Cl)cc2)Oc2ccccc21 (stereo not given)	-2.7%	0.8	-13.2%	1.4
CCc1ccc(NC(=O)Nc2ccsc2C(=O)OC)cc1	2.6%	42.1*	-64.0%	36.1*
COC(=O)[C@H](CCSC)NC(=O)c1cccnc1SC	?	22.3	0.1%	-1.0
C[C@@H](C1[C@@H](O)CC2C3C=CC4C[C@@H](O)CC[C@]4(C)[C@H]3CC[C@@]21C)[C@@H]1CCCCN1 (stereo not given in full)	·	·	-26.9%	·
CC12CN3CCN(CC(C3)/C1=N/NC(=O)Nc1ccccc1)C2	0.0%	37.2	38.0%	24.9*
COc1cc(CNc2ccc3[nH]c(=O)[nH]c3c2)ccc1OCc1ccccc1	-27.5%	18.4	?	14.3
SMILES	Sm TGR inh	Shiga toxin inh	FMDV inh	Cycloheximide cs
CC(=O)Oc1ccc(N(C(C)=O)S(=O)(=O)c2ccc(C)cc2C)c2ccccc12	-2.7%	-6.0	5.1%	-0.6
CC(=O)c1ccc2c(c1)N(CCCN(C)C)c1ccccc1S2	·	·	-26.1%	·
CCOC(=O)N1CCN(S(=O)(=O)c2ccc(C(=O)N(CCCN(C)C)c3nc4ccc(CC)cc4s3)cc2)CC1	-2.1%	29.9	-7.3%	17.3*
O=C1C(=O)N(CCN2CCOCC2)C(c2ccccn2)/C1=C(/O)c1ccccc1 (stereo not given)	?	109.4*	14.0%	29.6*
CCn1ncc(NC(=S)Nc2ccc3c(c2)OCO3)c1C(N)=O	-11.4%	67.7*	6.6%	14.8*
CN1/C(=C/C(=O)c2ccc(Cl)cc2)Sc2cc3c(cc21)OCO3	8.6%	67.6*	35.6%	40.5*
O=C(c1ccc(Cl)cc1)N1CCC(c2nc(-c3cccs3)no2)CC1	-5.5%	1.5	-16.1%	-1.7
C=C(Cl)COc1ccc2c(CCCC)cc(=O)oc2c1	-2.7%	64.5	-14.4%	25.5*
O=c1c2oc3ccccc3c2n(Cc2cccc(F)c2)c(=O)n1Cc1ccc2c(c1)OCO2	0.5%	·	-19.5%	·
O=C(CCC(=O)N1CCSc2ccccc21)NCc1ccccc1Cl	5.8%	·	-13.6%	·
CCc1nnc2c(N3CCN(c4cccc(C(F)(F)F)c4)CC3)nc3ccccc3n12	6.9%	·	?	·
